A word on the inhibition: it is the drop in the measured response relative to a control, in per cent.

Molecules are shown by their SMILES. Values joined by “and” are separate entries in the source; they are usually repeats but may differ in a detail not shown here. Equal entries are not always repeated. Active and inactive are the calls of the source.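 How the source made its calls, unless noted: active means inhibition at or above 50% relative to wild type and mutant plate controls; inactive means inhibition below 50%.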

Test [1] can be described thus: inhibitors of TNFa-induced NFkB p65 translocation, primary screen, imaging, HUVEC, MLSMR starter and 10KST1 sets (AID 438;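 active means inhibition above 20% together with a positive visual image hit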;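 further: compound added about 3h40 before a 20 min TNFalpha stimulation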;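 on inhibition: signal is the nuclear over cytoplasmic p65 intensity ratio per well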). To be noted: HUVEC TNFa-induced p65 nuclear translocation; cell count: measured here: nuclei count (cytotoxicity indicator), at 2.08 µM; inhibition: at 2 µM, stronger effect = higher value, 0% TNFa-plus-vehicle, 100% no-TNFa wells.
A short description of test [2]: reduction of polyQ htt aggregates in cells – imaging, exon1htt(103Q)mCFP cells, high-content imaging, primary screen (AID 483;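 active means visual image review flags a hit and inhibition of aggregation exceeds 20%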;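 further: compound exposure lasted 3 days before fixation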;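 on nuclei count: percent of the per-plate median nuclei count of sample wells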). The settings on record: exon1htt(103Q)mCFP cell line, aggregate imaging, at 2 µM; inhibition of aggregation: stronger effect = higher value; nuclei count: measured here: cell count, toxicity.
Test [3] is described as follows: endothelial E-selectin expression blockers – imaging, HUVEC, immunofluorescence, MLSMR starter and 10KST1 sets, primary screen (AID 487;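 active means visually confirmed hit in the image check and inhibition above 20%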;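 on inhibition: signal is fraction of cell area covered by stained E-selectin grains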;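 on nuclei count: 100% = median nuclei count of all wells on the same plate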). The settings on record: HUVEC TNFalpha-induced E-selectin immunofluorescence imaging, at 2 µM; inhibition: stronger effect = higher value; nuclei count: measured here: cell number, toxicity.
Test [4] is described as follows: Primary imaging screen for DUSP6 inhibitors that restore phospho-Erk in transfected HeLa cells, chemical complementation (AID 609;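 active means compounds giving at least 50% inhibition in the cell-based MKP-3 phosphatase rescue imaging test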;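 on inhibition: phospho-Erk level distribution per well compared with pooled transfected vehicle control wells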). The settings on record: HeLa MKP-3 transfected, phospho-Erk imaging KS statistic, at 10 µM, cells stimulated with TPA for 15 min.
In test [5] the target is Dual specificity protein phosphatase 6 (Homo sapiens) (UniProt Q16828). Described as above. To be noted: HeLa MKP-3 transfected, phospho-Erk imaging KS statistic; at 10 µM; stronger effect = higher value; cells stimulated with TPA for 15 min.
Dual specificity protein phosphatase 6 (Homo sapiens), sequence (Q16828 whole entry, looked up): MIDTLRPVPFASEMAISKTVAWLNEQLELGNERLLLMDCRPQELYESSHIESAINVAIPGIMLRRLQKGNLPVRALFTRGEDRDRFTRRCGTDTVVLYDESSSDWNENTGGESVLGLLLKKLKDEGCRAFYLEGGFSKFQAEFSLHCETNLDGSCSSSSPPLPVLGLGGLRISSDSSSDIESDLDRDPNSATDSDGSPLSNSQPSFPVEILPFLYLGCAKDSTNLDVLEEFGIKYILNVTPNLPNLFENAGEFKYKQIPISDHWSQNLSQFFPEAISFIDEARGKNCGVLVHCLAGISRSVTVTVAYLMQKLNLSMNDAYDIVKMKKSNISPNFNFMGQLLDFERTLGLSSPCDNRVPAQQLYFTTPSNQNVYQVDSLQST
Test [6] deals with Voltage-gated potassium channel subunit beta-2 (Rattus norvegicus) (UniProt P62483). As to the kind of experiment: inhibitors of rat Kvbeta2 reductase activity – biochemical, NADPH fluorescence, primary screen (AID 622;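 active means fluorescence slope higher than the sample average by over 3 SD, cut at about -0.22 in these data, passing the limit was not always enough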;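 further: slope of raw intensity against log time taken from 70 to 1610 s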). The settings on record: recombinant KvBeta, 4-cyanobenzaldehyde reduction, at 10 µM, stronger effect = higher value.
Voltage-gated potassium channel subunit beta-2 (Rattus norvegicus), sequence (P62483 whole entry, looked up): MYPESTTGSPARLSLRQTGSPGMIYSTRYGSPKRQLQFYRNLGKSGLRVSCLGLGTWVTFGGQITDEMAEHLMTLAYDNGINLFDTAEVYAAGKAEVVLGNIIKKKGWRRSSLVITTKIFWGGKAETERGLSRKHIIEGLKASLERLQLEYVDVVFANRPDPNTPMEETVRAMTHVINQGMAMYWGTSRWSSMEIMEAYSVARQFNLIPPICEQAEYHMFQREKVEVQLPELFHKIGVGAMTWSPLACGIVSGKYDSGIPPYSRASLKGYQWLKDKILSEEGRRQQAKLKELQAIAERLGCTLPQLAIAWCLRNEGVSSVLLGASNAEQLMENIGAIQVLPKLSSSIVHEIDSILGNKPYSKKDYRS
Test [7] has the same target. As to the kind of experiment: enhancers of rat Kvbeta2 NADPH turnover – biochemical, NADPH fluorescence, primary screen (AID 623;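 active means NADPH fluorescence slope more negative than the mean of all samples by about 3 SD, 99.7% confidence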;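 further: fluorescence intensity change per second fitted from 20 to 320 s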). The settings on record: Recombinant KvBeta, NADPH fluorescence decrease slope, 10 min; at 10 µM; stronger effect = lower value.
Test [8] addresses Muscarinic acetylcholine receptor M4 (Homo sapiens) (UniProt P08173). As to the kind of experiment: M4-linked GIRK flux change, two-sided – cell-based, HEK293 M4/GIRK, thallium flux, BTC-AM, M4 allosteric agonist project, primary screen (AID 625;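 active means fluorescence slope after compound addition differing from the mean of all tested samples at 99.7% confidence, mostly higher but some lower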;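 further: thallium influx through GIRK channels coupled to M4 in HEK293 cells with BTC-AM dye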). The settings on record: at 10 µM, actives lie on both sides.
Test [9] is described as follows: inhibitors of larval lipid processing in zebrafish, primary screen, whole organism, PED6 fluorescence, gall bladder and intestine (AID 686;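 active means a full or partial loss of lipid-probe fluorescence in the fish gall bladder, intestine or both, judged by eye; inactive means no fluorescence loss, or compound toxic to the fish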;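 further: larvae 5 to 7 days old with five fish per well; signal comes from phospholipase A2 cleavage of quenched PED6 carried via bile; overnight exposure to compound and PED6 before scoring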). The settings on record: Zebrafish larvae PED6 lipid processing, fluorescence scoring; screened at 20 µM (by protocol).
A short description of test [10]: loss of swimming-algae plug formation – whole organism, Chlamydomonas reinhardtii, WT vs cilia-less mutant, absorbance, 96-well, primary screen (AID 463189).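 Further: 0% = wild type cc124 cells in DMSO and 100% = ciliumless bld1 mutant cells.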 The settings on record: Chlamydomonas reinhardtii gravitaxis, OD600 absorbance, 2 days; at 10 µM; stronger effect = higher value.
Test [11] can be described thus: blockers of RIG-like receptor reporter activation – cell-based, Sendai virus stimulus, luciferase, 10K MLSCN set, TLR/RLR signaling modifier project, primary screen (AID 602276;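 active means inhibition at or above 50% at 10 µM; inactive means inhibition below 50%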;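 further: firefly luciferase from ISG56 promoter only with Renilla not read in this screen; 0% = Sendai virus plus DMSO and 100% = medium plus DMSO without virus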). To be noted: HEK293 RL24 IRF3 luciferase reporter, at 10 µM, stronger effect = higher value. In general terms: Reporter assays use an easily measured gene product as a stand-in for the process of interest.

Test [12] in a line: TLR3 IRF3 reporter activation blockers – cell-based, poly I:C stimulus, luciferase, 10K MLSCN set, primary screen (AID 602277;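 active means inhibition of the reporter signal at or above 50%; inactive means inhibition below 50%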). To be noted: HEK293-TLR3 RL24 IRF3 luciferase reporter, at 10 µM, stronger effect = higher value.
The target of test [13] is Alpha-2C adrenergic receptor (Homo sapiens) (UniProt P18825). Put plainly: compounds altering alpha2C-coupled GIRK flux – cell-based, HEK293 alpha2C/GIRK1/2, thallium flux, primary screen (AID 624;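 active means fluorescence slope after compound addition differing from the mean of all screened samples at 99.7% confidence, in either direction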;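 further: slope of fluorescence ratio to pre-addition baseline per second over 15 to 24 s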). The settings on record: thallium flux BTC fluorescence, at 10 µM, actives lie on both sides.
Alpha-2C adrenergic receptor (Homo sapiens), sequence (P18825 whole entry, looked up): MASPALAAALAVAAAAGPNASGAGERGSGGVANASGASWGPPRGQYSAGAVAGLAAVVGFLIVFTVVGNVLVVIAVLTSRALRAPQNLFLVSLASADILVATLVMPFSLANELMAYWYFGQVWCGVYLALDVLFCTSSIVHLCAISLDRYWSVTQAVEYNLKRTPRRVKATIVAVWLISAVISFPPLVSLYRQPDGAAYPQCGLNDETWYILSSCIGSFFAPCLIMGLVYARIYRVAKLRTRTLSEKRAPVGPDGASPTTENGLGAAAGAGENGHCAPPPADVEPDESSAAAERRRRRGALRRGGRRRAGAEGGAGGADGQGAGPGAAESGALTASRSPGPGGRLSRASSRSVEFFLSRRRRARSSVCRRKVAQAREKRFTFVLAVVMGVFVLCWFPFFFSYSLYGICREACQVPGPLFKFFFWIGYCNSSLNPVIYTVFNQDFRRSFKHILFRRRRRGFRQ
The mark [14] stands for this setting: measured here: cell density z-score.
[15] abbreviates: measured here: nuclear c-Myc green intensity z-score.
[16] abbreviates: measured here: nuclear pErk red intensity z-score, stronger effect = higher value.

Muscarinic acetylcholine receptor M4 (Homo sapiens), sequence (P08173 whole entry, looked up): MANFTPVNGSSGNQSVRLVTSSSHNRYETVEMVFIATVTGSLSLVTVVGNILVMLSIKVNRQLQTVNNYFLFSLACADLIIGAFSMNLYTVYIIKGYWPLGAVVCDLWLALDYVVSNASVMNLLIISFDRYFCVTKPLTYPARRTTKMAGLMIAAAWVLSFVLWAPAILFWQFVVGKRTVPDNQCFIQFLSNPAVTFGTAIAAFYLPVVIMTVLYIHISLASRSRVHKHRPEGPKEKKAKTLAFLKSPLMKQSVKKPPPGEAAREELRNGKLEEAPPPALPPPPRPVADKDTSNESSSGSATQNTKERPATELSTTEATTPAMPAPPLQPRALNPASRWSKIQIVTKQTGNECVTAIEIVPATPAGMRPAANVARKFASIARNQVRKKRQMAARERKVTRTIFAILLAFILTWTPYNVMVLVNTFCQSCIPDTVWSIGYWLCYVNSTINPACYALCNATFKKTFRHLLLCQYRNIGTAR

With `O=C1C2ON(c3ccccc3)C(c3cccnc3)C2C(=O)N1c1ccccc1` (stereo not drawn), the cell count in [1] stood at 667. For the same compound, the inhibition in [1] is -4.7% (inactive); in test [3] it was -28.2% (inactive); in test [5], 16% (inactive); in [10] it was -4.82% (inactive); in test [11] it was -8.41% (inactive); in [12] it was -21.8% (inactive). Further, in test [2], the inhibition of aggregation was -1.5% (inactive). In addition, the nuclei count in [2] was determined as 104%; in [3], 130%. The figures for the z-score in test [4] (setting [14]), in test [4] (setting [15]) and in test [4] (setting [16]) were 0.476, 0.609 and -0.133, respectively. Also, the fluorescence slope in test [6] is -0.503 (inactive); in test [8], 0.00593 (inactive). Further, the NADPH fluorescence slope in test [7] is -2.9e-05 (inactive). In test [9], the result was inactive.
Regarding `Cc1nc2c(o1)CCc1ccccc1C2O` (stereo not drawn), the cell count in test [1] worked out at 606. For the same compound, the inhibition is 3.6% (inactive) in [1]; -16.2% (inactive) in test [3]; 15.5% (inactive) in test [5]; 19.1% (inactive) in [10]; 2.65% (inactive) in test [11]; 14.8% (inactive) in test [12]. Moreover, the inhibition of aggregation in test [2] was -5% (inactive). The nuclei count in test [2] is 106%; in test [3] it was 99.8%. Also, the results for the z-score in [4] (setting [14]), in [4] (setting [15]) and in test [4] (setting [16]) were 3.05, -1.58 and -1.98, respectively. Moreover, the fluorescence slope in test [6] was -0.523 (inactive); in test [8], 0.00553 (inactive). In addition, the NADPH fluorescence slope in test [7] was -4e-05 (inactive). Also, the call in [9] was inactive.
As for `CCN(CC)CCNC(=O)c1cc(Cl)c(N)cc1OC`, the cell count in test [1] was 552. The inhibition in [1] was -4.5% (inactive); in test [3], -17.3% (inactive); in test [5] it was -0.493% (inactive); in test [10] it was 8.75% (inactive) and -3.64% (inactive); in test [11], -8.87% (inactive); in test [12], 30.5% (inactive). Besides, the inhibition of aggregation in test [2] was 5.6% (inactive). In addition, the figures for the nuclei count in [2] and in test [3] were 106% and 120%, respectively. The z-score in test [4] (setting [14]) is 0.156; in test [4] (setting [15]) it was -0.776; in test [4] (setting [16]), 0.343. Further, in test [6], the fluorescence slope was -0.444 (inactive). Also, the NADPH fluorescence slope in test [7] is 4.3e-05 (inactive). Besides, in [13], the slope is 0.00461 (inactive). For the same compound, in [9], the compound was called inactive.
Turning to `Fc1ccccc1-c1nc(NCCCN2CCOCC2)c2ccccc2n1`, the cell count in test [1] came to 480. For the same compound, the inhibition was -0.7% (inactive) in [1]; -89.4% (inactive) in [3]; 27.5% (inactive) in [5]; 7.49% (inactive) in test [10]; -10.9% (inactive) in [11]; -2.43% (inactive) in [12]. Also, in [2], the inhibition of aggregation is -2.8% (inactive). For the same compound, the results for the nuclei count in [2] and in [3] were 108% and 130%, respectively. Besides, the z-score in test [4] (setting [14]) is 0.781; in test [4] (setting [15]), -1.18; in [4] (setting [16]), -0.632. In addition, the fluorescence slope in test [6] was -0.448 (inactive). Also, the NADPH fluorescence slope in test [7] is -1.9e-05 (inactive). For the same compound, in test [13], the slope was 0.00649 (inactive). In addition, the call in test [9] was inactive.
`O=C(O)CCCCCCC1C(=O)NC(=O)N1CCC(O)C1CCCCC1` (stereo not drawn): in test [1], the cell count came to 579. The inhibition is -9.7% (inactive) in test [1]; -76.1% (inactive) in test [3]; -0.493% (inactive) in [5]; 1.26% (inactive) in [10]; 15.9% (inactive) in [11]; 36.2% (inactive) in test [12]. Also, the inhibition of aggregation in test [2] was -6.4% (inactive). The nuclei count in test [2] amounted to 97.8%; in [3] it was 116%. In addition, the z-score is -0.528 in test [4] (setting [14]), -0.266 in test [4] (setting [15]) and 1.03 in test [4] (setting [16]). Besides, the fluorescence slope in test [6] was -0.507 (inactive). For the same compound, the NADPH fluorescence slope in test [7] is -5.2e-05 (inactive). Besides, in test [13], the slope was 0.00541 (inactive). In addition, the call in test [9] was inactive.
On to `CN(C)C(=O)Oc1cccc([N+](C)(C)C)c1`, for which, in test [1], the cell count was 531 and 586. Also, the inhibition in test [1] is -9.9% (inactive) and -7.8% (inactive); in test [3] it was -9.8% (inactive) and -52% (inactive); in [5], 17.3% (inactive) and -0.493% (inactive); in test [10], -1.35% (inactive) and 24.7% (inactive) and 16% (inactive); in test [11], 14.9% (inactive) and 3.46% (inactive); in test [12], 31.8% (inactive) and 16.1% (inactive). In addition, the inhibition of aggregation in [2] was 17.2% (inactive) and -13.6% (inactive). The nuclei count was 74.9% and 106% in test [2]; 104% and 142% in test [3]. Also, the z-score in test [4] (setting [14]) is 0.51 and -0.93; in test [4] (setting [15]), 1.04 and 0.599; in test [4] (setting [16]), 0.404 and -0.0753. For the same compound, the fluorescence slope in [6] was -0.425 (inactive) and -0.463 (inactive). Also, the NADPH fluorescence slope in [7] was -3.3e-06 (inactive) and -0.000178 (inactive). In [13], the slope was 0.00518 (inactive) and 0.00527 (inactive). In addition, the result in [9] was inactive.
For `CCCCOc1ccc(C(=O)Nn2cnnc2)cc1`, the cell count in test [1] came to 491. Also, the inhibition in [1] was -0.8% (inactive); in test [3] it was -83.6% (inactive); in [5] it was -8.27% (inactive); in test [10] it was 0.154% (inactive); in test [11], 9.75% (inactive); in test [12] it was 15.4% (inactive). Moreover, in [2], the inhibition of aggregation was 14.2% (inactive). Also, the nuclei count in [2] turned out to be 96.9%; in test [3] it was 100%. Moreover, the z-score in test [4] (setting [14]) was -0.477; in test [4] (setting [15]), -1.53; in test [4] (setting [16]), -0.77. Moreover, the fluorescence slope in test [6] was -0.32 (inactive). For the same compound, in test [7], the NADPH fluorescence slope is -2.1e-05 (inactive). In test [13], the slope was 0.00306 (inactive). For the same compound, in test [9], the outcome was inactive.
Regarding `C=CCn1c(SCC(=O)NC23CC4CC(CC(C4)C2)C3)nc(O)cc1=O`, in test [1], the cell count came out at 629. Also, the inhibition in [1] was -3.7% (inactive); in test [3], -39.7% (inactive); in [5] it was 7.83% (inactive); in [10] it was 12.5% (inactive); in [11] it was 17.8% (inactive); in test [12] it was 24.6% (inactive). Also, the inhibition of aggregation in [2] is -0.4% (inactive). Further, the nuclei count was 103% in [2] and 129% in [3]. The z-score is -0.394 in test [4] (setting [14]), -0.06 in test [4] (setting [15]) and 0.754 in [4] (setting [16]). Also, the fluorescence slope in test [6] was -0.532 (inactive). The NADPH fluorescence slope in [7] was -4.2e-05 (inactive). In [13], the slope was 0.00471 (inactive). The compound was classed as inactive in test [9].
With `Nc1nc(N)c2nc(-c3ccccc3)c(N)nc2n1`, in test [1], the cell count came out at 640. Further, the inhibition in test [1] was -0.8% (inactive); in test [3] it was -64.7% (inactive); in test [5], -11.9% (inactive); in [10], 4.85% (inactive) and -8.55% (inactive); in test [11], 12.2% (inactive); in [12], 34.5% (inactive). The inhibition of aggregation in test [2] was -9.9% (inactive). The nuclei count in test [2] was determined as 107%; in test [3], 133%. Moreover, the z-score was -0.982 in test [4] (setting [14]), -0.143 in test [4] (setting [15]) and 2.15 in test [4] (setting [16]). In addition, in [6], the fluorescence slope is -0.0137 (active). For the same compound, the NADPH fluorescence slope in test [7] was -1.2e-05 (inactive). The slope in test [13] was 0.00479 (inactive). For the same compound, in test [9], the compound was classed as inactive.

(Values after PubChem BioAssay.)
